The results in this text go back to the OligoGym collection.
Also: reference of the scale not given here.

The target of one test is APLNR. Put plainly: pooled miR-30 sensor sort-seq; sequence = guide strand. To be noted: shRNA.
As for TTTGAGGACAGCTCTGGGCAGA, the sensor-assay potency score (higher = more potent) was -0.516.
The same measure, in the same setting: the value for TAGCACTGCACCTTAGTGGTGT was 0.437; that for TTCTCGTGCATCTGTTCTCCAC was -0.937.
The same measure, in the same setting: the value for TTATCTGCTGACACACAGCCCA was -0.574; that for TAGCTGGCTGACTTCTCCCCAC was -0.754; that for TAATTATCTGCTGACACACAGC was -0.776.
TGGAGCACTAATTATCTGCTGA yielded a sensor-assay potency score (higher = more potent) of -0.596.
TAACAGGTCAGCATGATGGTGA had a sensor-assay potency score (higher = more potent) of 0.0238.

The target in another test is APOA1. The test is described as above. To be noted: shRNA.
The sequence TTAGCTGTTTTCCCAAGGCGGA displayed a sensor-assay potency score (higher = more potent) of -1.3.
For TAGGTTTAGCTGTTTTCCCAAG, the sensor-assay potency score (higher = more potent) was -1.2.
Still for that read-out and setting: the result for TCGCGCAGCTTGCTGAAGGTGG reads -0.684; that for TTTAGCTGTTTTCCCAAGGCGG, -0.584; that for TGGGACACATAGTCTCTGCCGC, -0.692.
Take TTGTCAAGGAGCTTTAGGTTTA: the sensor-assay potency score (higher = more potent) is -0.808.
In turn, TTCTTCTGGAAGTCGTCCAGGT displayed a sensor-assay potency score (higher = more potent) of -0.431.
On the same count and under the same terms, the value for TCAGCTTCTCTTGCAGCTCGTG was -1.07; that for TTGAGCACATCCACGTACACAG was -0.115; that for TTGGAGCTCTGCGCGCAGCGGC was -1.17.
Take TACTCGGCCAGTCTGGCGCCGC: the sensor-assay potency score (higher = more potent) was -0.96.
On the same count and under the same terms, the value for TTTGAGCACATCCACGTACACA was -1.01; that for TTGGCCTTCTCGCTGAGCGTGC was -0.4.
Same read-out and setting: the value for TTCTCTTGCAGCTCGTGCAGCT was -0.213.
On the same count and under the same terms, the value for TAGAGCTCCATCTCCTCCTGCC was 0.375; that for TTAGGTTTAGCTGTTTTCCCAA was 0.243.
Sequence AACTGGGACACATAGTCTCTGC had a sensor-assay potency score (higher = more potent) of -0.955.
Consider TCTTGCTGCCAGAAATGCCGAG, for which the sensor-assay potency score (higher = more potent) is -0.701.
On the same count and under the same terms, the result for TGTCTTTGAGCACATCCACGTA reads -1.2; that for TTGCAGCTCGTGCAGCTTCTGG, -1.14; that for TAGCTGTTTTCCCAAGGCGGAG, -1.51.

Another test addresses APOA4. The test is described as above. Conditions: shRNA.
Turning to TTCTTCTTCATCTGGAAGGTCA, the sensor-assay potency score (higher = more potent) was -0.417.
Same read-out and setting: the result for TTGAAGGTGCTGAAGAAGGAGT reads -1.02; that for TTTCTGGAGATGTTCCACGGCC, -0.87; that for TCTTTCTCCTTGAAGGTGCTGA, 0.0406.
With TTGGCCTTGAGCTCGTCGGCGT, the sensor-assay potency score (higher = more potent) is -0.576.
On the same count and under the same terms, the value for TCCACGTTCTGGTCGATCTTGG was -1.41.
Same read-out and setting: the value for AAGTAGTCCCACATCACCGTGG was -0.243.
With TTGAGCTCCTCCACGTTCTGGT, the sensor-assay potency score (higher = more potent) amounted to 0.494.
As for TGAAGTAGTCCCACATCACCGT, the sensor-assay potency score (higher = more potent) was -0.0577.
Same read-out and setting: the value for TTCTTCATCTGGAAGGTCAGGC was 0.31.
Still for that read-out and setting: the value for TCGATCTTGGCCTTGAGCTCGT was -0.264.
